Compound activity as filed in PubChem BioAssay.
pPAFAH FP inh: pPAFAH (human) enzyme inhibition | Q13093 | recombinant pPAFAH, FP-rhodamine probe fluorescence polarization | inhibition, % at 3.39 µM | 330,000 tested, 1.5% active;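 active means inhibition above the mean inhibition across the screen plus 3 SD, cut at about 25% in these data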;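 further: inhibitors block binding of the rhodamine activity-based probe so polarization drops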
Target sequence (Q13093 whole entry, looked up): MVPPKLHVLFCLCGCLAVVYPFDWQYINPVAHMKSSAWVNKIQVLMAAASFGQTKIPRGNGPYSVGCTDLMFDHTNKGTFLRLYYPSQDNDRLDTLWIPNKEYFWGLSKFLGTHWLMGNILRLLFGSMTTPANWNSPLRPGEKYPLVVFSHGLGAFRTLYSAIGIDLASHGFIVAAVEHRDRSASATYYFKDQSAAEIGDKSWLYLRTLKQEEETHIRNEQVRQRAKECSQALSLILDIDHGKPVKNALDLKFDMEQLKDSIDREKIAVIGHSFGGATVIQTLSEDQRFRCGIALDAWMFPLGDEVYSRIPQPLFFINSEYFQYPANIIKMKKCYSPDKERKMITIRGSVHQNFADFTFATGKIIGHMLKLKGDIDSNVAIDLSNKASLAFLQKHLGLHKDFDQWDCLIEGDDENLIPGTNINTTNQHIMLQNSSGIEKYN
PME-1 inh: blocks human protein phosphatase methylesterase 1 | inhibition, % at 5.9 µM | Q9Y570 | 320,000 tested, 0.53% active | recombinant PME-1, FP-Rh probe fluorescence polarization | AID 2130;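 active means inhibition above the campaign mean of all compounds plus 3 SD, cut at about 26% in these data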;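 further: competitive labeling of PME-1 active site by serine hydrolase directed probe; inhibitors block probe labeling so polarization falls and inhibition rises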
Fam108B counter: blocks mouse Fam108B hydrolase in RBBP9 counter-screen; recombinant Fam108B, FP-Rh probe fluorescence polarization; AID 1947; inhibition, % at 9.51 µM; 300,000 tested, 0.33% active;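 active means inhibition above the screen mean inhibition plus 3 SD, computed separately per campaign, cut at about 18% in these data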;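 further: inhibitors lower polarization as less probe binds the enzyme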
PAFAH2 inh: inhibitors of human PAFAH2; inhibition, % at 3.39 µM; Q99487; 340,000 tested, 0.99% active; recombinant PAFAH2, FP-rhodamine activity probe, fluorescence polarization;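 active means inhibition above the mean over all tested compounds plus 3 SD, cut at about 30% in these data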;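 further: inhibitors block probe labeling of enzyme so polarization drops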
PAFAH1B2 FP inh: blocks human PAF acetylhydrolase 1b catalytic subunit 2; inhibition, % at 3.39 µM; recombinant PAFAH1B2, FP-rhodamine activity probe, fluorescence polarization; P68402; 340,000 tested, 1.2% active;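 active means inhibition above the mean of all tested compounds plus 3 SD, cut at about 24% in these data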
PAFAH1B3 FP inh: blocks human PAF acetylhydrolase 1B catalytic subunit 3; Q15102; 340,000 tested, 0.28% active; recombinant PAFAH1B3, FP-rhodamine probe, fluorescence polarization; inhibition, % at 3.39 µM; AID 492972;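 active means inhibition above the screen-wide average of all tested compounds plus 3 SD, cut at about 25% in these data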
PAFAH2 FP conf: confirmation of human PAFAH2 inhibitors | shares compounds with PAFAH2 inh | recombinant PAFAH2, FP-rhodamine activity probe, fluorescence polarization | inhibition, % at 3.39 µM | 2,300 tested, 65% active | AID 493030;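 active means mean inhibition over three repeats above a set limit taken from the earlier primary screen, cut at about 30% in these data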;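 further: inhibitor blocks binding of rhodamine activity probe so polarization falls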
Large screens that a line does not name were inactive (follow-up assays come after a bar, where shown). The list is not random: actives were taken first. Their share in the collection is about 2.8%.

CC(=O)OCC1=C(C(=O)O)N2C(=O)C(NC(=O)c3ccc(COc4c(C)cccc4Cl)o3)C2SC1 (configuration not stated)	PAFAH2 inh 43 | PAFAH2 FP conf 41
COc1ccc(NS(=O)(=O)c2cc([N+](=O)[O-])ccc2NN=Cc2ccccc2OCC(=O)O)cc1	PAFAH2 inh 49 (no result: PME-1 inh, Fam108B counter) | PAFAH2 FP conf inactive
N#C/C(=C\c1ccc(O)c(O)c1)C(=O)N1CCCC1	none
Cc1cc2occ(CC(=O)N(C)CC(=O)Nc3ccccc3C(F)(F)F)c2cc1C	none (no result: Fam108B counter)
CCC(CO)Oc1cc(NCc2ccccn2)c2ncn(C(C)C)c2c1 (configuration not stated)	none (no result: PME-1 inh, Fam108B counter)
Cc1ccc(C(=O)c2ccccc2C(=O)OCC(=O)Nc2cccc([N+](=O)[O-])c2)cc1	PAFAH2 inh 73 | PAFAH2 FP conf 77
CCN(c1cccc(C)c1)S(=O)(=O)c1ccc2c(c1)NC(=O)CCS2	PAFAH2 inh 48 | PAFAH2 FP conf 35
O=S(=O)(CCNCc1ccccc1)NC1CCCCC1	none (no result: pPAFAH FP inh, PME-1 inh, Fam108B counter)
N#CC1(C#N)C(c2ccccc2)OC23CCCCCC2C1(C#N)C(=N)O3 (configuration not stated)	none
Nc1cc(C(=O)OCC(=O)NCc2ccc(F)cc2)ccc1Cl	PAFAH2 inh 55 | PAFAH2 FP conf 44
O=C(COC(=O)/C=C/c1ccco1)Nc1ccc(F)cc1Cl	PAFAH2 inh 63 | PAFAH2 FP conf 46
CCc1ccc(C(=O)OCC(=O)N2CCCCCC2)cc1	PAFAH2 inh 38 (no result: Fam108B counter) | PAFAH2 FP conf inactive
COc1cccc(CN2C(=NC(=O)CCC3CCCC3)SC3CS(=O)(=O)CC32)c1 (configuration not stated)	none
Cc1nc2sc3c(c2c(=O)o1)CCC3	PAFAH2 inh 60 | PAFAH2 FP conf 50
O=c1cc(-c2ccccc2)nc2cc(-c3ccc(F)cc3)[nH]n12	PAFAH2 inh 64 | PAFAH2 FP conf inactive
CC(C)=CC(=O)OCC(=O)Nc1ccccc1Cl	PAFAH2 inh 51 | PAFAH2 FP conf 40
O=C(COC(=O)C1CC2CCCC(C1)C2=O)NC1CCCCC1 (configuration not stated)	PAFAH2 inh 63 (no result: Fam108B counter) | PAFAH2 FP conf 55
CCOC(=O)CN1C(=O)C2(OCCCO2)c2cc(Br)ccc21	none
Cc1ccc(NC(=O)COC(=O)c2ccc3c(c2)NC(=O)C2CCCN32)cc1 (configuration not stated)	PAFAH2 inh 68 | PAFAH2 FP conf 76
CC(=O)NC(CC(=O)N1CCCC1)c1ccccc1 (configuration not stated)	none
Cc1cccc(NC(=O)COC(=O)c2ccccc2SCC(=O)N2CCCC2)c1	PAFAH2 inh 88 | PAFAH2 FP conf 74
COc1cc2c(C#N)c(N3CCCCC3)nc(N)c2c(N)n1	none
Cn1c(O)c(C=Nc2ccc(Br)cc2)sc1=O	none
Cc1cccc(C)c1NC(=O)CN1CCN(C(=O)CNC(=O)c2ccc(N3CCCC3=O)cc2)CC1	none (no result: Fam108B counter)
CC(=O)N1CCN(c2ccc(NCc3ccco3)cc2)CC1	none (no result: Fam108B counter)
Cn1nccc1C(=O)OCC(=O)Nc1ccccc1	PAFAH2 inh 40 (no result: pPAFAH FP inh, PME-1 inh, Fam108B counter) | PAFAH2 FP conf inactive
CCCn1nc(C(=O)Nc2cc(OCC)c(N3CCOCC3)cc2OCC)c2ccccc2c1=O	none (no result: pPAFAH FP inh, PME-1 inh, Fam108B counter)
COc1ccc(-c2c(-c3ccc4c(c3)OCO4)c3ccccc3n2C)cc1	none (no result: pPAFAH FP inh, PME-1 inh, Fam108B counter)
CC(=O)OCC1=C(C(=O)O)N2C(=O)[C@@H](NC(=O)Cc3cccs3)[C@H]2SC1	PAFAH2 inh 39 | PAFAH2 FP conf inactive
O=c1[nH]c(=S)c2[nH]c(=S)n(-c3ccccc3)c2[nH]1	none (no result: pPAFAH FP inh, PME-1 inh, Fam108B counter)
CCn1c(=O)c(CCC(=O)N2CCN(c3ccccn3)CC2)c(C)c2c(C)nn(-c3ccccc3)c21	none
Cn1c(CCn2ccccc2=O)nc2cc(NC(=O)COc3ccccc3)ccc21	none
